Measured values from PubChem BioAssay (NCI).
The panel holds about 83,000 compounds, 20% with a hit somewhere; the sample as a whole holds those more often.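 For each line, cells grew in 96-well plates with the test compound present at a single concentration for 48 hours.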 Unmarked numbers belong to inactive results. Calls of active or inactive are those of the source. Rule for the calls: active = growth percent below 10; inactive = the rest.

The compounds below were run on HL-60(TB) leukemia (assay: NCI-60 one-dose screen, 48 h (100 = growth as untreated, 0 = no growth, -100 = all killed)). Settings: 10 µM unless noted.

| Compound | growth |
| --- | --- |
| Cc1ccc(Cl)cc1NC(=O)c1sc2nc3c(cc2c1N)C(=O)CCC3 | 82.2% |
| Cc1ccc(NC(=O)c2ccccc2Cl)cc1 | 86.1% |
| Cc1onc(-c2c(F)cccc2Cl)c1-c1ncc(-c2ccc(Cl)cc2)o1 | 36.4% |
| C#Cc1cccc(Oc2ccc(NC(=O)CCl)cc2)c1 | 0.122% [8.25 µM] (active) |
| CC(C)(C)OC(=O)N[C@@H](Cc1ccccc1)C(=O)N(Cc1ccccc1)C1(C(=O)NCc2ccccc2)CCN(Cc2ccccc2)CC1 | 7.23% (active) |
| CCN(CC)CCCNC(=O)c1ccc(N)cc1 | 76.5% |
| O=C(O)Cc1cc(=O)[nH]n(-c2ccccc2)c1=O | 95.3% |
| FC(F)(F)c1cccc(-n2nnc3cnc(Nc4ccc(N5CCCCC5)cc4)nc32)c1 | 103% |
| COc1cc2c(c(OC)c1OC)C(=O)CC(c1cccc(C(=O)Nc3ccc(Br)cc3)c1)O2 (stereo not given) | 13.8% |
| Cc1ccc(-c2noc(C)n2)cc1 | 100% |
| COc1cc(/C=N/NC(=O)c2ccc3nc(-c4ccc(Cl)cc4)[nH]c3c2)cc(OC)c1OC | 44.9% |
| C[C@]12CC[C@H]3[C@@H](CC=C4C[C@@H](O)CC[C@@]43C)[C@@H]1CC[C@@H]2C(=O)C/C=N/O | 78.9% |
| COc1cc(N2C(=O)C=CC2=O)ccc1N1C(=O)C=CC1=O | 82.9% |
| COc1ccc2c(O)cc3c(c2c1)[C@H](CCl)CN3C(=O)c1cc2cc(NC(=O)CCN3CCOCC3)ccc2[se]1 | 66% |
| O=C(/C=C/c1cccnc1)NCCCCC1CCCN(C(=O)c2ccccc2)C1 (stereo not given) | 63.6% |
| Cn1c([N+](=O)[O-])cnc1C=C1C(=O)c2ccccc2C1=O | 4.69% (active) |
| CC(=O)N(N=O)c1ccc([N+](=O)[O-])cc1Cl | 55.7% |
| Cc1ccc(C(=O)Nc2nc3c(s2)CN(Cc2ccccc2)CC3)cn1 | 92.6% |
| COc1cccc(C(Cc2ccccc2)Nc2ccccc2)c1OC (stereo not given) | 96.3% |
| O=C(CNc1ncco1)Nc1ccc(S(=O)(=O)c2ccc(NC(=O)CNc3ncco3)cc2)cc1 | 44.8% |

| Compound | growth |
| --- | --- |
| CCOC(=O)c1cnc2sc(-c3ccc(OC)cc3)nc2c1Cl | 93.8% |
| Cc1ccc(S(=O)(=O)O)c(C)c1 | 100% |
| COc1cc(C2CC(=O)Nc3c2cc(Br)c2ccccc32)cc(Br)c1OC (stereo not given) | -2.09% (active) |
| CCN(CC)c1ccc(C(=O)c2ccccc2)cc1 | 87.4% |
| COCCn1cc(-c2nc(-c3cn(CCOC)c4ncccc34)cs2)c2cc(F)ccc21 | 97.8% |
| COC(=O)c1cc(-c2ccc(OC)c(OC)c2)[nH]c1N/N=C/c1c(Cl)cccc1Cl | 3.48% (active) |
| O=S(=O)(NCCCNc1nccc(-n2ccc3cccnc32)n1)c1ccc(Br)cc1 | 110% |
| O=C1/C(=C/N2N=C(c3ccc4ccccc4c3)CC2c2ccccc2O)SC(=S)N1c1cccnc1 (stereo not given) | -15.3% (active) |
| CC(C)[C@H](CO)Nc1nc(Nc2ccc(C(=O)NCCNS(=O)(=O)c3cccc4c(N(C)C)cccc34)c(Cl)c2)c2ncn(C(C)C)c2n1 | -36.7% (active) |
| O=c1nc(Nc2cccc(Cl)c2)oc2cc(Cl)oc(=O)c12 | 26.4% |
| Nc1nc(-c2ccc(F)cc2)cc(-c2cnn(-c3ccccc3)n2)n1 | 101% |
| COc1ccc(-c2nn(-c3cccc(Cl)c3)cc2-c2nc(N)[nH]c(=O)c2C#N)cc1 | 78.7% |
| C=C1C(=O)O[C@H]2[C@H]1CC/C(COC(=O)CCCCCC(=O)OC/C1=C/CC[C@@]3(C)O[C@H]3[C@H]3OC(=O)C(=C)[C@@H]3CC1)=C\CC[C@@]1(C)O[C@@H]21 | -30% (active) |
| COc1ccc(/C=N/NC(N)=S)c(OC)n1 | 93.4% |
| CCCCC/C=C\C/C=C/CCCCCCCCNC(=O)Nc1ccc([N+](=O)[O-])cc1 | 4.75% (active) |
| COc1ccc(C(=O)COc2ccc(/C=C3\COc4ccc(OC)cc4C3=O)cc2)cc1 | 59.4% |
| C[N+](C)(C)CCCCCCCCCC[N+](C)(C)C | 96.5% |
| CC1/C=C/C=C/C=C/C=C/C=C/C=C/C=C/C(O[C@@H]2O[C@H](C)[C@H](O)[C@@H](O)[C@@H]2N)CC(O)C(C(=O)O)C(O)CC(=O)CC(O)CC(O)CC(O)CC(=O)CCCC(=O)CC(=O)OC1C(C)CC(C)C(O)CC(=O)c1ccc(N)cc1 (stereo not given in full) | -60.3% (active) |
| C#CC[C@@H]1C[C@]2(C)[C@H]3CC=C4[C@H]5[C@@H](C)[C@H](C)CC[C@]5(C(=O)NCCCN5CCN(CCCN)CC5)CC[C@@]4(C)[C@]3(C)CC[C@H]2C(C)(C)[C@H]1OC(C)=O | -55.9% (active) |
| O=C(Nc1ccccc1O)c1ccc(NS(=O)(=O)c2cccc3cccnc23)cc1 | -12.2% (active) |
